The list is not random: actives were taken first. Their share in the collection is about 1.6%.
WNV NS2B-NS3 inh = inhibitors of West Nile virus NS2B-NS3 protease; actives 0.18% (n = 65,000); z-score (test concentration not listed); WNV NS2B-NS3 protease, fluorogenic substrate Ex360/Em465; stronger effect = lower value; P06935; in the data active = z-score below about -3
Hsp90 inh = displaces geldanamycin probe from tumor Hsp90 | P07900 | NCI-N417 lysate Hsp90, Cy3B-geldanamycin FP displacement | inhibition, % at 30 µM | actives 0.35% (n = 64,000) | AID 429;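 active = inhibition above 50%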;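 note: 0% = tracer plus lysate wells and 100% = tracer alone without lysate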
ROCK2 inh = blocks human Rho kinase 2 activity. O75116. purified ROCK2, Kinase-Glo ATP depletion luminescence. inhibition, % at 6 µM. actives 0.35% (n = 60,000). AID 604;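 active = inhibition above the screen-wide mean inhibition plus 3 SD, cut at about 18% in these data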;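 note: plate controls were DMSO wells for no effect and Y-27632 control wells after no-enzyme background subtraction for full effect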
SKBR3 24h inh = SK-BR-3 proliferation inhibitors. actives 0.47% (n = 41,000). SK-BR-3 viability, CellTiter-Glo ATP luminescence, 24 h; stronger effect = lower value. AID 847. viability, % at 10 µM;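 active = viability at or below the median of all test compounds minus 3 SD, in both replicates if run twice, cut at about 45% in these data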;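 note: 100% = median untreated cell wells and 0% = median positive control drug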
HER2 expr 66K = Her2 kinase expression inhibition. SKBR-3 HER2 protein level, AlphaScreen, 18-24 h; stronger effect = lower value. P04626. HER2 level % of control, % at 10 µM. actives 0.69% (n = 65,000);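 active = HER2 level under 5% of the carrier-only control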;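 note: 100% = DMSO carrier and 0% = 500 nM PU-H71 HSP90 inhibitor; lower value means stronger loss of Her2 protein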
PKA kinase inh = inhibitors of human protein kinase A; actives 0.1% (n = 65,000); PKA Kemptide phosphorylation, Kinase-Glo ATP luminescence; P17612; AID 524; inhibition, % at 6 µM;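 active = inhibition above the screen-wide mean inhibition plus 3 SD, cut at about 21% in these data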
* hit, by the source's call; nt = not tested or not shown.

SMILES	WNV NS2B-NS3 inh	Hsp90 inh	ROCK2 inh	SKBR3 24h inh	HER2 expr 66K	PKA kinase inh
CC(C)CC(OC(=O)c1cccs1)C(=O)NCc1cccs1 (stereo unspecified)	-0.57	-3.1	-1.8	92.2	120.5	-0.3
CCN1CCN(c2nc3c(c(=O)[nH]c(=O)n3C)n2CCCSc2ncccn2)CC1	-3.75*	-0.8	5.2	88.9	99.1	1.5
CCCc1cc(C(=O)Cc2ccc(F)cc2)c(O)cc1O	-1.01	5.4	8.5	16.2*	-11.6*	4.6
Cc1c(-c2cccs2)[n+](=O)c2c(n1[O-])CCCC2	-0.55	0.0	4.3	103.2	-30.7*	-0.3
COc1ccc(-c2nnc(SCC(=O)c3cc(C)n(Cc4cccs4)c3C)o2)cc1	0.08	-6.3	2.3	nt	52.5	4.0
Cc1ccc(NC(=O)CN(c2ccccc2F)S(C)(=O)=O)cc1	-1.34	-0.5	0.4	92.6	82.4	5.3
C1=C(c2ccccc2)CCN(c2ncnc3nc[nH]c23)C1	-0.34	29.5	24.5*	nt	79.5	18.5
C=CCNC(=O)CN(c1cccc(Br)c1)S(C)(=O)=O	-0.46	87.6*	1.4	nt	97.5	2.3
Cc1ccc(NCN2C(=O)C3C4C=CC(C4)C3C2=O)cc1 (stereo unspecified)	-0.82	-3.1	4.1	nt	86.0	6.0
OC(CNCCCN1CCCCC1)COc1ccccc1 (stereo unspecified)	-5.96*	-0.5	-3.7	105.3	98.6	2.0
COc1ccc(-n2cnnc2SCC(=O)c2cc(C)n(Cc3cccs3)c2C)cc1	0.6	-2.7	3.6	nt	-20.8*	8.8
CCC(C)[C@@H](NC(=O)OC(C)(C)C)c1nnc(S(=O)(=O)Cc2cccc(C)c2)o1 (stereo partly specified)	-0.48	-1.9	-0.3	20.8*	-17.3*	4.5
COc1cc(C)nc(Oc2ccc(OCCOc3ccc(C)cc3)nn2)n1	-8.5*	-0.2	13.1	85.4	104.7	4.8
CCCCS(=O)(=O)/C=C\C=C/S(=O)(=O)CCCC	0.41	nt	nt	38.0*	-17.3*	2.4
CCOC(=O)c1sc(NC(=O)CSc2nnc(-c3ccc(OC)cc3)n2CCOC)nc1C	-0.62	85.2*	6.5	85.8	141.4	-2.1
COc1cc2c(cc1NC(=O)CSCC(=O)O)oc1ccccc12	-1.24	nt	nt	89.6	96.1	6.0
CCCn1c(C)cc(=O)c2cc(NC(=O)c3cnccn3)ccc21	0.3	-3.4	8.7	79.4	92.8	9.8
Cc1ccc(S(=O)(=O)CCC(=O)c2ccc(O)cc2O)cc1	1.36	1.6	-0.3	96.1	-7.3*	8.0
O=C1c2ccccc2CC1Sc1nnc(-c2ccccn2)o1 (stereo unspecified)	-1.19	-7.8	5.0	90.6	85.3	0.1
CC(C)C(=O)N(Cc1cc2ccccc2[nH]c1=O)C(C)(C)C	0.82	-3.7	1.9	95.0	-26.7*	-0.7
COC(=O)c1ccc(-c2sc3nc(N4CCOCC4)c4c(c3c2N)CC(C)(C)OC4)o1	-0.0012	-2.9	4.4	33.7*	21.7	2.9
COc1ccc(Cn2c(C)ccc2C)cc1	1.91	nt	nt	79.2	71.4	nt
COc1ccc(C(=O)COC(=O)CSCc2c(C)noc2C)cc1OC	0.12	-1.0	2.7	nt	98.2	3.3
CCn1c(-c2c[nH]c3ccccc23)n[nH]c1=S	-0.83	-1.8	6.5	89.4	101.5	3.1
Cc1ccc(NC(=O)Cn2c(=O)n(CCCCC(=O)NCc3ccco3)c(=O)c3ccccc32)cc1	-0.24	-6.0	3.0	43.3*	41.4	8.2
SMILES	WNV NS2B-NS3 inh	Hsp90 inh	ROCK2 inh	SKBR3 24h inh	HER2 expr 66K	PKA kinase inh
c1cnc2c(c1)ccc1cccnc12	nt	-1.8	nt	nt	nt	nt
C(=N/n1c2ccccc2c2ccccc21)/c1ccco1	-1.11	-4.9	6.2	nt	1.7*	8.2
Oc1ccc(/C=C/c2cc(O)cc(O)c2)cc1	0.13	8.5	8.3	94.3	103.0	1.9
CC(C)Cn1c(CN2CCN(c3ccccc3F)CC2)nc2c1c(=O)[nH]c(=O)n2C	-0.33	-4.2	3.8	nt	99.3	3.1
O=C(OCC(=O)N1CCc2ccccc21)c1cccnc1	1.12	0.2	4.0	40.8*	86.8	12.2
CC1(c2ccccc2)NC(=O)N(CC(=O)Nc2cccc(C#N)c2)C1=O (stereo unspecified)	0.33	-0.5	7.3	nt	95.0	16.6
COCCCN1C(=O)C(O)=C(C(C)=O)C1c1cccc(F)c1 (stereo unspecified)	0.01	0.2	-7.3	76.7	-15.8*	-12.7
Cn1c(C(C#N)C(=O)Cc2cccc3ccccc23)nc2ccccc21 (stereo unspecified)	-0.17	nt	nt	83.5	78.6	-9.9
CC(=O)NC(Cc1c[nH]c2ccccc12)C(=O)OCC(=O)Nc1ccc2c(c1)OCO2 (stereo unspecified)	-0.31	0.4	-0.6	nt	-33.2*	3.5
Cc1cc(C)nc(N2CCCC(C(=O)NCCc3ccccc3F)C2)n1 (stereo unspecified)	1.01	-0.9	-1.9	42.6*	113.7	-1.9
Cc1ccc(CNC(=O)c2cc3c(-c4ccc(Cl)cc4)nn(C)c3s2)o1	-0.24	-4.2	0.8	nt	-17.5*	6.4
Cc1[nH]nc2c1C(C1CC=CCC1)C(C#N)=C(N)O2 (stereo unspecified)	-0.18	-2.4	4.4	82.5	-10.5*	13.2
COc1ccc(CCN2CCC(Nc3nc4ccccc4n3Cc3ccc(F)cc3)CC2)cc1	0.1	-0.9	-12.9	23.5*	-11.3*	-12.3
O=C1OCCC1Sc1nnc(-c2ccccc2)o1 (stereo unspecified)	0.49	0.1	2.6	nt	145.5	10.1
N=c1c2c(-c3ccccc3)c(-c3ccccc3)n(Cc3ccccc3)c2ncn1CCCn1ccnc1	-0.6	-4.8	2.6	51.0	3.3*	-2.5
COc1ccc2nc(NC(=O)CSc3nc4cccnc4n3C)sc2c1	-6.36*	-1.7	5.3	nt	35.7	9.1
CC(C)Cn1c(=O)c(C2=NS(=O)(=O)c3ccccc3N2)c(O)c2ccccc21	-0.46	3.7	-4.7	nt	91.9	-8.7
CCCS(=O)(=O)N1CCC(C(=O)N2CCC(Cc3ccccc3)CC2)CC1	-0.16	-1.2	-4.7	nt	-27.4*	-8.7
COc1cccc(C2=NOC(C(=O)Nc3cccc(C(C)=O)c3)C2)c1OC (stereo unspecified)	0.4	-1.4	2.8	nt	118.6	7.0
CC(NC(=O)c1ccnc(C(C)(C)C)c1)c1ccccc1 (stereo unspecified)	-1.8	-4.0	-12.6	98.6	149.4	-2.3
O=C(Oc1cccc2ccccc12)c1ccco1	-0.54	2.2	2.6	nt	125.3	9.3
COc1cc(N)c2nccc(Cl)c2c1	nt	12.9	nt	nt	nt	nt
NC(=O)c1c(-c2cccs2)csc1N	1.11	10.0	20.9*	83.8	107.0	16.4
Cc1nnc(NCc2ccco2)c2ccccc12	-0.59	-2.8	-1.6	nt	127.2	-2.5
COc1ccc(C(c2nnnn2Cc2ccccc2)N2CCN(C(=O)c3ccco3)CC2)cc1 (stereo unspecified)	-0.18	-5.6	-3.8	60.6	119.2	-4.6
N#Cc1cccc(NC(=O)CSc2ccccc2)c1	0.67	-3.9	18.6*	89.7	104.5	11.7
COc1cccc(N2CCN(Cc3coc4c(Cl)cc(Cl)cc4c3=O)CC2)c1	-0.82	-4.4	2.5	nt	81.9	-3.6
